Laboratory results taken from PubChem BioAssay AID493199 (National Center for Advancing Translational Sciences (NCATS), 2011).
Some of the results follow. Records with an inconclusive call do not appear. The source made the active and inactive calls. Calls come from the whole dose curve; as a rule, active = well fitted inhibition curve with a large enough effect; inconclusive = small, poorly fitted or top-dose-only effect, or effect the other way; inactive = no such curve, though single readings can be large or run the other way.

What follows are molecules tested against Muscleblind-like protein 1 (Homo sapiens) (UniProt Q9NR56) (assay: qHTS Assay for Inhibitors of MBNL1-poly(CUG) RNA binding: Initial hit validation from the primary screen). Settings: TR-FRET MBNL1-His / biotin-(CUG)12 binding, 60 min.
Chain of Muscleblind-like protein 1 (Homo sapiens) (Q9NR56 whole entry, looked up): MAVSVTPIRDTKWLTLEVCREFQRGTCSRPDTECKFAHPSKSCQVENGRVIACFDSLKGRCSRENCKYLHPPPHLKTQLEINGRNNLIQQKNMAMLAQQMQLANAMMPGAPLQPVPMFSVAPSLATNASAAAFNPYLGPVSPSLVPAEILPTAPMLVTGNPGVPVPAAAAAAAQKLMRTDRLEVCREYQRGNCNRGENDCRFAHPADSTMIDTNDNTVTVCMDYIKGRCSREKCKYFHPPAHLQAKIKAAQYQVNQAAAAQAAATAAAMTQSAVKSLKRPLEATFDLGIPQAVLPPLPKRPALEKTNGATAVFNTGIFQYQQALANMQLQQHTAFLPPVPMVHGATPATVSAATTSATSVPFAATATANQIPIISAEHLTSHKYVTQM
Text: NIH Chemical Genomics Center [NCGC] NIH Molecular Libraries Probe Production Centers Network [MLPCN] MLPCN Grant: R03 MH087421-01 Assay Submitter (PI): Charles Thornton NCGC Assay Overview: Expanded CTG repeats in the 3' untranslated region of the DM protein kinase (DMPK) gene causes type I myotonic dystrophy (DM1). DM1 is a multi-systemic disease with a prevalence of 1/7000. Clinical features include myotonia, progressive muscle weakness and wasting, cardiac arrhythmia, insulin resistance, hypersomnolence, cataracts, and other symptoms. The pathogenic effect of expanded CTG repeats stems from deleterious effects of the mutant transcript. CUGexp mRNA accumulates in nuclear foci and sequesters proteins of the muscleblind family, of which MBNL1 is the most common family member in skeletal muscles. The binding interaction between MBNL1 and CUGexp tracts leads to deregulation of alternative splicing and is therefore a key molecular step in the pathogenesis of DM1. To target this binding interaction, we optimized a protein-RNA binding assay in 1536-well format for identification of small molecule inhibitors of biotinylated (CUG)12 and his-tagged MBNL1 binding. Protein-RNA complex of MBNL1-His and Biotin-(CUG)12 captures the detection reagents terbium-labeled anti-His antibody and streptavidin conjugated XL665. This brings the terbium label within close proximity to XL665 to allow time-resolved fluorescence resonance energy transfer (TR-FRET). Inhibitors of MBNL1-(CUG)12 binding will disrupt TR-FRET. This deposition presents the initial confirmation of hits from the primary screen in the same assay.
NCGC Assay Protocol Summary: This is a TR-FRET binding assay with MBNL1-His and Biotin-(CUG)12 RNA. The assay uses a ratiometric measurement. […] (3) Add 1 ul of terbium labeled anti-His antibody (0.055 ng/ul final concentration) (4) Add 1 ul of streptavidin-XL665 (5 nM final concentration) (5) Incubate 60 min at room temperature (6) Detect the assay plate in a EnVision plate reader (PerkinElmer) with Ex=340 nm, Em1=665 nm and Em2=545 nm. […]

Potency, active:
CCOC(=O)c1c(C)[nH]c2c1-c1ccccc1C(=O)C2=O 3.26 µM
COc1cccc(NC(=O)Cn2cnc3sc(C)c(S(=O)(=O)N4CCN(C)CC4)c3c2=O)c1 16.3 µM
COc1ccc(Cc2n[nH]c(=S)n2NC(=O)Nc2ccc(C)cc2)cc1 20.6 µM
